Experiment [1] in a line: HepG2 liver cancer cell viability effects, profiling panel, resazurin fluorescence, 24 h, PK04 Diversity Set (AID 1172). Further: test concentration not given here. Particulars: higher = more signal. In general terms: Resazurin is reduced to fluorescent resorufin, in cell work by metabolically active cells.
A short description of experiment [2]: basal S. cerevisiae growth modulation, no modifier, primary screen, OD600, strain BY4716, 24 h, basal condition (AID 1173). Particulars: OD600, 24 h, higher = more signal, called active from +8 up or from −8 down.
Experiment [3] can be described thus: MM1S myeloma cell viability, profiling panel, resazurin fluorescence, basal, 24 h, PK04 Diversity Set (AID 1174).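 Further: MM1S multiple myeloma cell line; test concentration not given here.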 The settings on record: higher = more signal, called active from +8 up or from −8 down.
For experiment [4], the target named is Dihydroorotate dehydrogenase (quinone), mitochondrial (Plasmodium falciparum (isolate 3D7)) (UniProt Q08210). Description: PfDHODH enzyme inhibitors, primary screen, biochemical, C-terminal His tag, absorbance 600 nm (AID 1175).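 Further: recombinant parasite enzyme with a five histidine tag at its C terminus; test concentration not given here.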 The settings on record: DCIP absorbance 600 nm, higher = more signal, called active from +8 up or from −8 down.
Chain of Dihydroorotate dehydrogenase (quinone), mitochondrial (Plasmodium falciparum (isolate 3D7)) (Q08210 whole entry, looked up): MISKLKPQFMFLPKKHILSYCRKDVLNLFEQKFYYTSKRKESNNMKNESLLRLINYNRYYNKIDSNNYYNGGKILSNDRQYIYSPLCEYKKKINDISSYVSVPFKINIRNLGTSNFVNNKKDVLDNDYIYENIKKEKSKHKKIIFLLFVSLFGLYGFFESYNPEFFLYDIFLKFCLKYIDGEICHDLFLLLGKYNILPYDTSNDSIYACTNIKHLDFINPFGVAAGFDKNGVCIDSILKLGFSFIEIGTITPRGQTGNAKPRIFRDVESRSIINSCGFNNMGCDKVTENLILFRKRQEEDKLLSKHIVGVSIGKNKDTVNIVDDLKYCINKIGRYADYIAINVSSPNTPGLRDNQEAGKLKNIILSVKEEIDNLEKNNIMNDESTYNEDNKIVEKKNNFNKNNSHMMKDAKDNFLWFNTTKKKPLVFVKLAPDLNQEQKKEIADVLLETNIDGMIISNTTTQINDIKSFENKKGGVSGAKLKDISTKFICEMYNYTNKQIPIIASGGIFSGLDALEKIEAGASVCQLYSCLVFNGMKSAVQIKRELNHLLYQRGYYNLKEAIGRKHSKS
The nature of experiment [5]: P. aeruginosa biofilm formation inhibitors, primary screen, strain PAO1, LB-PBS medium, absorbance 600 nm (AID 1176). Further: test concentration not given here. The settings on record: P. aeruginosa PAO1 growth/biofilm, A600, 12 h; higher = more signal.
The nature of experiment [6]: S. cerevisiae RM11-1a growth modifiers, primary screen, strain RM11-1a, OD600, basal, 24 h (AID 1177).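 Further: cultures grown under basal conditions with no added stressor; test concentration not given here.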 The settings on record: OD600, 24 h, higher = more signal, called active from +8 up or from −8 down.
The nature of experiment [7]: E. coli acrAB mutant growth effects, primary screen, E. coli filamentation inducers, strain DRC39, OD650, 24 h (AID 1178).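 Further: growth measured as culture turbidity by optical density at 650 nm; test concentration not given here.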 The settings on record: higher = more signal, called active from +8 up or from −8 down.
Experiment [8] is described as follows: E. coli acrAB mutant growth effects, primary screen, E. coli filamentation inducers, strain DRC39, OD650, 48 h (AID 1179).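 Further: screen aims at cell division blockers that make cells filament.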 The settings on record: E. coli DRC39 delta-acrAB growth, higher = more signal, called active from +8 up or from −8 down.
Experiment [9] is described as follows: RPMI8226 myeloma cell viability, profiling panel, resazurin fluorescence, basal, 24 h, PK04 Diversity Set (AID 1180).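 Further: RPMI8826 multiple myeloma cell line at 5000 cells per well; test concentration not given here.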 The settings on record: higher = more signal.
For experiment [10], the target named is E3 ubiquitin-protein ligase XIAP (Homo sapiens) (UniProt P98170). The experiment can be described thus: XIAP binders, primary screen, biophysical, small-molecule microarray, fluorescence 635 nm (AID 1181).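 Further: score merges 667 nm emission and signal to noise over triplicate slides.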 Particulars: small-molecule microarray binding, higher = more signal.
Chain of E3 ubiquitin-protein ligase XIAP (Homo sapiens) (P98170 whole entry, looked up): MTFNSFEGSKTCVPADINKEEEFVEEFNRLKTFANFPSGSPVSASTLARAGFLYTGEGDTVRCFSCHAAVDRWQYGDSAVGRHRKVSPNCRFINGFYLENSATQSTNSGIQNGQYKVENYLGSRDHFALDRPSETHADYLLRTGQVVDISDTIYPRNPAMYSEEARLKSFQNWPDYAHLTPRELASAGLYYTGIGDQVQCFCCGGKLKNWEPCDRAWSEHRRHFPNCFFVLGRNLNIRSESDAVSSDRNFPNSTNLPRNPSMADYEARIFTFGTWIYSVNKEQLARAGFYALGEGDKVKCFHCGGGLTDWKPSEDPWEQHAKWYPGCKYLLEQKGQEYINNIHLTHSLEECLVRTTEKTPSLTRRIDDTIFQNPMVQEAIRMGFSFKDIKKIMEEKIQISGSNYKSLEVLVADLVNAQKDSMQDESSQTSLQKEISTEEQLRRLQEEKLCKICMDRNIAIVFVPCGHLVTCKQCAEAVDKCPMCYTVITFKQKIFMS

Activity calls are given as the source filed them. Unless noted, how the calls were made is not given here.

For `C=C[C@H](COC(C)=O)N(Cc1ccc(OC(C)=O)c(OC)c1)S(=O)(=O)c1ccc(Br)cc1`, the z-score in experiment [1] is 0.203; in experiment [2], -0.533 (inactive); in [3], 0.427 (inactive); in experiment [5], -0.152 (inactive); in [6], 0.318 (inactive); in experiment [7], 1.65 (inactive). Besides, the z-score in experiment [8] is 2.5 (inactive); in experiment [9], 0.798. The composite z-score in experiment [4] is -1.24 (inactive); in [10], -0.162.
Take `CC(C)(C)OC(=O)CC[C@@]1(C(=O)O)N=C(c2ccc(OCCCO)cc2)O[C@@H]1c1ccccc1N=[N+]=[N-]`: the z-score in experiment [1] is 0.166; in experiment [2] it was 0.523 (inactive); in experiment [3], -0.789 (inactive); in experiment [5] it was 0.659 (inactive); in experiment [6], 0.0589 (inactive); in [7], 0.428 (inactive). For the same compound, the z-score in [8] is 0.367 (inactive); in experiment [9], -0.105. Further, the composite z-score was 0.0016 (inactive) in experiment [4] and -0.187 in [10].
In the case of `COC(=O)[C@@]1(Cc2ccc(OC)cc2)[C@H]2c3cc(C(=O)N4CCCC4)n(Cc4cc(F)cc5c4OCOC5)c3C[C@H]2CN1C(=O)c1ccccc1`, the z-score in [1] is -1.47; in [2] it was 0.433 (inactive); in experiment [3], -5.86 (inactive); in [5] it was 0.687 (inactive); in [6] it was -0.334 (inactive); in experiment [7], -1.32 (inactive). Besides, the z-score in experiment [8] is -1.24 (inactive); in [9], -3.53. In addition, the figures for the composite z-score in experiment [4] and in [10] were -0.607 (inactive) and 0.389, respectively.
Take `COC(=O)c1c(CC[C@@H](CO)NC(=O)N[C@@H](Cc2ccccc2)Cn2cc(C3(O)CCCCC3)nn2)oc(C(C)=O)c1C(=O)OC`: the z-score in experiment [1] is -0.172; in experiment [2], -3.95 (inactive); in [3], 1.37 (inactive); in experiment [5], -0.452 (inactive); in experiment [6] it was -2.6 (inactive); in experiment [7] it was 1.05 (inactive). For the same compound, the z-score in experiment [8] was 0.874 (inactive); in experiment [9] it was 0.428. For the same compound, the composite z-score in experiment [4] is -4.08 (inactive); in experiment [10], 0.0762.
On to `Cc1ccc(S[C@]2(C(=O)NC3CC3)CC(=O)N(Cc3ccccc3)[C@@H]2c2ccc(CO)cc2)cc1`, for which the z-score in [1] was -0.177; in experiment [2] it was -1.71 (inactive); in experiment [3], 0.262 (inactive); in [5], 0.196 (inactive); in [6] it was -0.5 (inactive); in [7] it was 0.354 (inactive). Also, the results for the z-score in experiment [8] and in experiment [9] were -0.255 (inactive) and 0.35, respectively. Moreover, the composite z-score is -0.867 (inactive) in experiment [4] and 0.0424 in experiment [10].
Take `COC(=O)C(CC#Cc1ccc2c(c1)[C@]1(C(=O)N2)[C@H](c2ccc(OCCO)cc2)N2[C@H](c3ccccc3)[C@H](c3ccccc3)OC(=O)[C@H]2[C@@H]1C(=O)NC[C@H](O)c1ccccc1)C(=O)OC`: the z-score in experiment [1] is 0.722; in [2] it was 1.51 (inactive); in experiment [3] it was 0.343 (inactive); in experiment [5], 1.05 (inactive); in experiment [6], 3.39 (inactive); in experiment [7] it was 0.602 (inactive). Further, the figures for the z-score in [8] and in experiment [9] were 0.869 (inactive) and -0.47, respectively. Moreover, the composite z-score in experiment [4] was 0.676 (inactive); in experiment [10] it was 0.104.
With `COc1ccc(C#Cc2ccc3c(c2)[C@]2(C(=O)N3)[C@H](c3ccc(O)cc3)N3[C@H](c4ccccc4)[C@H](c4ccccc4)OC(=O)[C@H]3[C@@H]2C(=O)NC[C@H](O)c2ccccc2)cc1`, the z-score was -0.689 in experiment [1]; 1.81 (inactive) in [2]; -2.56 (inactive) in experiment [3]; 0.325 (inactive) in experiment [5]; 2.71 (inactive) in experiment [6]; 0.106 (inactive) in experiment [7]. The results for the z-score in experiment [8] and in experiment [9] were 0.105 (inactive) and -4.1, respectively. Also, the figures for the composite z-score in experiment [4] and in experiment [10] were -3.64 (inactive) and -0.0749, respectively.
Take `[N-]=[N+]=Nc1ccccc1[C@@H]1OC(c2ccc(OCCCO)cc2)=N[C@]1(CCS(=O)(=O)c1ccccc1)C(=O)N1CCOCC1`: the z-score was -0.167 in experiment [1]; 0.907 (inactive) in [2]; -0.638 (inactive) in [3]; 0.507 (inactive) in [5]; 1.9 (inactive) in experiment [6]; -0.311 (inactive) in experiment [7]. The z-score in [8] was 0.0945 (inactive); in [9] it was -1.19. In addition, the results for the composite z-score in experiment [4] and in [10] were 1.56 (inactive) and 0.182, respectively.
In the case of `COC(=O)c1ccc(C(O)C2C=CC3C(=O)N(c4ccccc4)C(=O)C3N2Nc2ccc(C#N)cc2)o1` (stereo not given), the z-score in experiment [1] is -0.407; in [2], -0.959 (inactive); in experiment [3], -0.582 (inactive); in [5] it was 1.38 (inactive); in experiment [6], 0.0055 (inactive); in experiment [7], -1.52 (inactive). Further, the results for the z-score in experiment [8] and in experiment [9] were -0.249 (inactive) and -0.357, respectively. The composite z-score was -0.847 (inactive) in [4] and -0.22 in experiment [10].
For the compound `Cc1ccc(S[C@]2(C(=O)NCc3ccccc3)CC(=O)N(Cc3ccccc3Cl)[C@@H]2c2ccc(CO)cc2I)cc1`, the z-score in experiment [1] was 1.21; in [2], -3.45 (inactive); in experiment [3] it was -3.03 (inactive); in experiment [5], 0.531 (inactive); in experiment [6] it was -1.07 (inactive); in experiment [7] it was 0.321 (inactive). Also, the z-score is 0.439 (inactive) in experiment [8] and -2.02 in experiment [9]. For the same compound, the composite z-score in experiment [4] is -1.82 (inactive); in experiment [10], -0.136.

Values taken from PubChem BioAssay.
